# Measured values as given in PubChem BioAssay (EPA / NIEHS).
# Calls of active or inactive are those of the source. How the source made its calls: active means hit-call score of the fitted dose curve at least 0.9, where 1 is the maximum; inactive means score below 0.9.
# Read-out: Intercellular Adhesion Molecule 1 (ICAM1), ICAM1 (gene 3383)
# Assay: BSK_3C_ICAM1: BioMAP Diversity Plus: 3C Assay for Intercellular Adhesion Molecule 1 (ICAM1) Biomarker Activity (AID 2283003)
# Settings: primary human endothelial cells (HUVEC); actives raise or lower the signal
# Procedure: BSK_3C is a cell-based, multiplexed-readout assay that uses umbilical vein endothelium, a human vascular primary cell, with measurements taken at 24 hours after chemical dosing in a 96-well plate.BSK_3C_ICAM1 is an assay component measured in the BSK_3C assay. It measures ICAM-1 antibody related to regulation of gene expression using ELISA technology.Data from the assay component BSK_3C_ICAM1 was analyzed into 1 assay endpoint. This assay endpoint, BSK_3C_ICAM1, was analyzed with bidirectional fitting relative to DMSO as the negative control and baseline of activity. Using a type of binding reporter, gain or loss-of-signal activity can be used to understand changes in the signaling as they relate to the gene ICAM1. Furthermore, this assay endpoint can be referred to as a primary readout, because this assay has produced multiple assay endpoints where this one serves a signaling function. To generalize the intended target to other relatable targets, this assay endpoint is annotated to the cell adhesion molecules intended target family, where the subfamily is Immunoglobulin CAM.
# The levels of cell surface (or secreted, indicated by the prefix "s") biomarker endpoints were measured by ELISA. Overt cytotoxicity to cells in confluent adherent cultures (all systems other than the BT system) was assessed by measuring total protein levels using sulforhodamine B (SRB) staining in parallel cultures at the time of biomarker measurements, indicated as SRB endpoints. For proliferation assays for adherent cell types, individual cell types are cultured at sub-confluence and relative cell numbers quantified by SRB staining at time points optimized for each system (48 h: 3C and CASM3C systems; 72 h: BT and HDF3CGF systems; 96 h: SAg system). SRB was performed by staining cells with 0.1% SRB after fixation with 10% TCA and reading wells at 560 nm.Viability and proliferation of PBMC (T cells) was quantified by Alamar Blue reduction for the SAg and BT systems. For PBMC viability (referred to as PBMC Cytotoxicity within the assay endpoint names), cells were plated (75,000/well in a 96-well plate) and then chemical samples added for 1 h before addition of activators, SEB and TSST-1 (20 ng/mL final concentration each). Cells were incubated for 90 h. Then, Alamar Blue (20 uL/well) (Invitrogen, Cat DAL1100) was added for 6 h, and the plates were read with a fluorescence microplate reader at 546/580 nm (excitation/emission). For PBMC proliferation, cells were plated and activated as above but incubated for only 16 h prior to addition of Alamar Blue. Plates were read after 6 h.
Compound,outcome,AC50
COS(C)(=O)=O,inactive,–
Cn1cc[nH]c1=S,inactive,–
CCOC(N)=O,inactive,–
NCC(F)(F)C(F)(F)C(F)(F)C(F)(F)F,inactive,–
OCc1c[nH]c2ccccc12,inactive,–
CNC(C)=O,inactive,–
O=S(=O)(O)CCC(F)(F)C(F)(F)C(F)(F)C(F)(F)C(F)(F)C(F)(F)F,inactive,–
Cc1ccc(S(=O)(=O)NC(=O)NN2CCCCCC2)cc1,inactive,–
OC(Cn1cncn1)(Cn1cncn1)c1ccc(F)cc1F,inactive,–
OCC(CO)(CO)CO,inactive,–
Cc1cccc(O)c1C,inactive,–
O=C(O)c1cccc(C(=O)O)c1,inactive,–
C=CN1CCCC1=O,inactive,–
O=C(O)c1cccc(C[C@@H]2COc3ccc(OCc4nc5cc(F)ccc5s4)cc3[C@@H]2O)c1,inactive,–
CCCc1ccccc1,inactive,–
Cc1nc(-c2ccccn2)ncc1C(=O)Nn1cc(C)c2cc(F)ccc21,inactive,–
OCc1ccccc1,inactive,–
CCCCCCCC/C=C\CCCCCCCC(=O)OC[C@@H](O)[C@H]1OC[C@H](O)[C@H]1O,inactive,–
CCc1ccc(O)c(C(C)(C)C)c1,–,31.5 µM (active)
O=C(O)c1ccc2c(c1)nc(C(=O)NC1CCN(C3CC3)CC1)n2Cc1cc(-c2ccc(Cl)s2)on1,inactive,–

Compound,outcome,AC50
CCCCCCCCCCCCCCCCOS(=O)(=O)O,inactive,–
C[C@@H](Oc1ccc(CNC(=O)c2cccnc2Oc2ccc3c(c2)OCO3)c(F)c1)C(=O)O,inactive,–
CCCCC(CC)C(=O)OCCOCCOCCOC(=O)C(CC)CCCC (stereo not given),inactive,–
OCCOCCOCCO,inactive,–
CC1(C)C(=O)N(Cl)C(=O)N1Cl,inactive,–
OC(CCl)CCl,inactive,–
OC[C@H]1O[C@@](CO)(O[C@H]2O[C@H](CO)[C@@H](O)[C@H](O)[C@H]2O)[C@@H](O)[C@@H]1O,inactive,–
C[Si](C)(C)C(F)(F)C(F)(F)C(F)(F)F,inactive,–
CCCCOC(=O)c1ccccc1,inactive,–
CC(C)CCCCCCOC(=O)C1CCCCC1C(=O)OCCCCCCC(C)C (stereo not given),inactive,–
CCCCCCCCCC,inactive,–
Cc1ncc([C@@H](CCCCCCc2ccc3c(n2)NCCC3)CC(=O)O)cn1,inactive,–
CCOc1ccc2[nH]cc(C(=O)NCc3ccccc3)c(=O)c2n1,inactive,–
O=C(Cl)C(F)(F)C(F)(F)C(F)(F)C(=O)Cl,inactive,–
NC(N)=O,inactive,–
c1ccc2cc3ccccc3cc2c1,inactive,–
O=S1(=O)CCCO1,inactive,–
C=CCc1cc(S(=O)(=O)c2ccc(O)c(CC=C)c2)ccc1O,–,29.3 µM (active)
FC(F)(F)C(F)(F)C(F)(F)C(F)(F)C(F)(F)C(F)(F)I,inactive,–
Nc1ccn([C@@H]2O[C@H](CO)[C@@H](O)[C@@H]2O)c(=O)n1,inactive,–
